# Bioassay records: PubChem BioAssay, The Scripps Research Institute Molecular Screening Center
# This excerpt belongs to a sample that is enriched for hits.
# ULK1 inh: inhibitors of human ULK1 kinase | O75385 | AlphaScreen Atg13 phosphorylation by ULK1, luminescence | AID 1259251 | 30,000 tested, 1.9% active | inhibition, % at 5.96 µM; in the data active = inhibition above about 43%;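 note: 0% = median of compound wells and 100% = no enzyme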
# Starred values were filed as active, the others as inactive.
SMILES,ULK1 inh
O=C1CN=C(c2ccccn2)c2cc(Br)ccc2N1,1
OC(c1ccccc1)C12CN3CN(CN(C3)C1)C2 (centres undefined),6
O=C1OC(c2ccc(O)c(S(=O)(=O)O)c2)(c2ccc(O)c(S(=O)(=O)O)c2)c2c(Br)c(Br)c(Br)c(Br)c21,64*
COc1ccc(Cc2nccc3cc(OC)c(OC)cc23)cc1OC,69*
COc1ccc(CCN2CCC(=O)CC2)cc1OC,-4
Cc1ccc2c(c1)[C@@H]1CN(C)CC[C@@H]1N2,14
Cc1cc(C)[n+](-c2nccs2)c(C)c1,-7
COP(=S)(OC)Oc1cc(Cl)c(Br)cc1Cl,6
